High-throughput results: PubChem BioAssay, National Center for Advancing Translational Sciences (NCATS)
ALDH1A1 block: blocks purified human ALDH1A1 activity | P00352 | Purified ALDH1A1, NADH fluorescence, propionaldehyde substrate | Potency, µM (series often up to 75.3 µM), inactives show at the top dose activity, negative = inhibition, actives largely listed as inhibitors | hit rate 7.3% among 220,000 | AID 1030;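 also: potency is read from the fitted curve at half-maximal effect; plate controls were no enzyme wells and a reference inhibitor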
Target sequence (P00352 whole entry, looked up): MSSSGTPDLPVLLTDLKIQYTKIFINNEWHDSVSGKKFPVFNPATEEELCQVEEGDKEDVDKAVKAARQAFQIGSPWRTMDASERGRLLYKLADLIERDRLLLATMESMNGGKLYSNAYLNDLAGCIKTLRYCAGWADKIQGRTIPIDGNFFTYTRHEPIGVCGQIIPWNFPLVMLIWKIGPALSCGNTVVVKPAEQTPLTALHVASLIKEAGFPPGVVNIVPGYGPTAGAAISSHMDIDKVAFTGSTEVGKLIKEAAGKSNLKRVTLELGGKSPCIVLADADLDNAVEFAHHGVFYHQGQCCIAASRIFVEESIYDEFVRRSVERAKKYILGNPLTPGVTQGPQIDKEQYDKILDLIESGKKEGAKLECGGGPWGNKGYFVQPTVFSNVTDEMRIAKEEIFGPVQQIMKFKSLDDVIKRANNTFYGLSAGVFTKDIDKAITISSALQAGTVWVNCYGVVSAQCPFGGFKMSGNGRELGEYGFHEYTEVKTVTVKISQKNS
HPGD block: HPGD (human) dehydrogenase inhibition | P15428 | AID 894 | hit rate 4.3% among 150,000 | purified HPGD, NADH fluorescence kinetic, PGE2 substrate | Potency, µM, without a hit: top-dose activity change, negative = inhibition, hits mostly inhibitors; also: potency is read from the fitted curve at half-maximal effect
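20 nM HPGD preincubated 15 min at room temperature with compound in 50 mM Tris-HCl pH 8, 0.01% Tween 20. Started with 1 mM NAD+ and 30 uM prostaglandin E2; NADH fluorescence (360/450 nm) read 5 times over 30-s intervals, last minus first.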
PNC assembly inh: perinucleolar compartment assembly inhibition; activity change (PNC), negative = inhibition, % at 10 µM; hit rate 3.1% among 140,000; PC3M PTB-GFP, PNC prevalence imaging, 16 h; hits give low values;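 active = readout at or below -70, meaning at least 70% loss of cells showing the perinucleolar compartment, a nuclear body marking cancer cells; inconclusive = readout between -30 and a set limit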;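 also: plate controls were DMSO wells for no effect and camptothecin positive control wells for full effect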
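Compounds are pinned in duplicate onto adhered PC3M cells stably expressing GFP-tagged PTB and incubated 16 h at 37 C. Cells are then fixed, nuclei stained with Hoechst, and PNC-positive cells counted.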
KDM4E inh: blocks human JMJD2E demethylase activity; hit rate 1.6% among 230,000; Potency, µM (series often up to 57.1 µM), inactives show at the top dose activity change, negative = inhibition, usual class: inhibitors; AID 2147; JMJD2E catalytic domain, FDH-coupled NADH fluorescence (FDH is formaldehyde dehydrogenase);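 also: potency is read from the fitted curve at half-maximal effect; 0% = wells with enzyme and -100% = buffer wells without enzyme; nearly all actives have a fitted effect of over 50% in size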
Active calls of the source: *; ? = inconclusive; . = not tested or not shown; [ ] = remark or other dose. Shown are actives, neighbours in structure and some others; about 11% of the full set was active somewhere. Unless noted, calls follow the shape of the dose curve; as a rule, active = well fitted inhibition curve with a large enough effect (not every such curve was filed as active); inconclusive = small, poorly fitted or top-dose-only effect, or another doubt; inactive = no such curve, though single readings can be large or run the other way. Unless noted, % is scaled to controls: 0 for no effect and ±100 for the full control effect.

SMILES	ALDH1A1 block	HPGD block	PNC assembly inh	KDM4E inh
CCCCC(=O)Nc1sc2c(c1C(=O)OCC)CCC(C=O)=C2Cl	10µM*	-11.5%	-5.4	-1.9%
Cn1c(=O)n(C)c2cc(/C=N/N=C3/NC(=O)C(CC(=O)O)S3)ccc21 (stereo unspecified)	0.5%	.	.	?
COc1ccc(Cl)cc1NC(=S)N1CCN(c2ccccn2)CC1	3.2%	.	-5.8	3.6%
Cc1cc(OCCCCNC(C)C)cc(C(C)C)c1	8.6%	6.0%	?	?
O=C(NCc1ccco1)c1cccc(F)c1	-2.8%	?	5.3	-6.5%
O=C1c2sc3nc4n(c(=O)c3c2CCC1Br)CCCCC4 (stereo unspecified)	8.91µM*	12.6µM*	1.7	17.8µM*
CCc1ccc(NS(=O)(=O)c2ccc3[nH]cc(C(=O)N4CCc5ccccc54)c(=O)c3c2)cc1	14.1µM*	-24.1%	?	?
CSc1nc2c(c(=O)[nH]1)C(c1ccc(Cl)cc1)CC(=O)N2 (stereo unspecified)	9.2%	.	.	2.6%
CCOC(=O)C1CCCN(C(=O)c2cn(CC)c(=O)c3cc(OC)c(OC)cc23)C1 (stereo unspecified)	-9.8%	-9.2%	9.8	?
CCN1C(=O)c2ccccc2S(=O)c2ccc(C(=O)N3CCN(C(=O)c4ccco4)CC3)cc21 (stereo unspecified)	8.91µM*	-5.8%	?	1.3%
OCCC1CN(C2CCN(c3ccccc3)CC2)CCN1Cc1ccc(F)c(F)c1 (stereo unspecified)	-1.6%	.	.	3.9%
CCCCOC(=O)/C(=C/c1cn(C)c2ccccc12)NC(=O)c1ccc(OC)cc1	6.5%	-1.4%	-93.3*	6.4%
NC(=O)C1CCN(C(=O)CSc2nc3ccccc3[nH]2)CC1	9.6%	-2.0%	27.2	8.8%
O=C(NC(=S)Nc1ccc2c(c1)OCCO2)c1cccc(Br)c1	14.1µM*	-15.7%	-25.7	10.1%
O=C1NC2=C(C(=O)OC2)C(c2ccc(OC(F)(F)F)cc2)N1 (stereo unspecified)	.	.	.	0.0%
CC(C)(CCc1nc2ccccc2[nH]1)C(=O)O	1.7%[13.5 µM]	-13.0%	.	.
O=S(=O)(c1cccs1)N1CCN(CC(O)COc2cccc(Br)c2)CC1 (stereo unspecified)	20µM*	-2.4%	-15.5	?
O=C(c1nc2ccc([N+](=O)[O-])cc2[nH]c1=O)[C@@H](O)c1ccc2c(c1)OCO2	1.6%[13.5 µM]	-2.9%	.	.
COC(=O)C1CCN(C(=O)C(C)Oc2ccc(Cl)cc2Cl)CC1 (stereo unspecified)	?	-26.5%	-86.7*	1.9%
C=CCn1c(SCC(=O)NCC2CCCO2)nc2scc(-c3ccco3)c2c1=O (stereo unspecified)	25.1µM*	-26.3%	-12.6	1.0%
Cc1ccc(N2C(=O)C3CC(c4ccccc4)=C4C5C=CC(C6C(=O)N(c7ccc(C)cc7)C(=O)C56)C4C3C2=O)cc1 (stereo unspecified)	1.12µM*	-7.1%	?	2.4%
Cc1c(N2C(=O)/C(=C3/C(=O)N(C)c4ccccc43)SC2=S)c(=O)n(-c2ccccc2)n1C	-0.1%	6.7%	118.9	4.8%
CC1c2ccsc2CCN1S(=O)(=O)c1cccs1 (stereo unspecified)	.	.	.	5.5%
NC(=S)N=Nc1c(O)n(CCCl)c2ccc(Br)cc12	7.1%	.	.	8.7%
C=CCN1C(c2ccccc2)=CS/C1=C(\C#N)c1nnc2n1CCCCC2	17.8µM*	25.1µM*	-18.1	-11.7%
SMILES	ALDH1A1 block	HPGD block	PNC assembly inh	KDM4E inh
NC(=O)N[C@H](CC(=O)O)C(=O)O	13.3%[13.5 µM]	-16.4%	.	.
O=C(Nc1ccccc1)C1=C[C@@H](C2CCCCC2)C[C@@H](OCc2ccc(CO)cc2)O1	4.47µM*	.	.	-13.9%
O=C(OCc1nc2ccccc2s1)c1cccc(S(=O)(=O)N2CCOCC2)c1	-6.7%	-18.4%	-100.0*	-2.8%
COC(=O)C(/C=C/C(C)Cc1cc(Br)cc(OCc2ccccc2)c1OC)OCc1ccccc1 (stereo unspecified)	-9.8%[13.5 µM]	.	.	.
O=C(/C=C/c1cccc(Cl)c1)NCc1cccs1	-3.1%	31.6µM*	13.1	-11.2%
CO/N=C1\CN(c2nc3c(cc2F)c(=O)c(C(=O)O)cn3C2CC2)CC1CN (stereo unspecified)	-8.3%	-25.0%	.	?
O=C(CSc1nc2ccccc2[nH]1)c1ccc2c(c1)OCO2	28.2µM*	-12.1%	?	-16.4%
Brc1cc2c(cc1/C=N/Nc1nc(N3CCOCC3)nc(N3CCOCC3)n1)OCO2	20µM*	-14.7%	-26.2	-19.8%
O=C(O)c1ccc(/C=N/NC(=O)c2cc(-c3cccs3)nc3ccccc23)cc1	?	?	-106.7*	?
Nc1cc(C(=O)O)c(O)c(S(=O)(=O)O)c1	?	-20.5%	.	.
Cn1c(C(=O)N2CCN(Cc3ccccc3)CC2)cc2c(=O)n(C)c3ccccc3c21	?	15.8µM*	33.4	?
CCOc1ccc(C(=O)NCC(C)C)cc1	10.6%	17.8µM*	7.3	-0.8%
S=C(NCc1ccccc1)NCc1ccc2c(c1)OCO2	?	15.8µM*	?	9.4%
CCOC(=O)c1c(NC(=O)Cn2cnc([N+](=O)[O-])n2)sc2c1CCCC2	?	-16.6%	30.0	8.3%
Cc1cccc(CN2CCN([C@@H](c3ccccc3)c3ccc(Cl)cc3)CC2)c1	-3.4%[20.9 µM]	-3.9%	.	-0.5%[25.5 µM]
